{"source": "PubChem BioAssay (NCI)", "note": "The panel holds about 83,000 compounds, 20% with a hit somewhere; the sample as a whole holds those more often.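 Cell lines were cultured in 96-well plates, exposed to a single compound concentration, and assessed for percent growth 48 hours later.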 Activity calls are given as the source filed them. Rule for the calls: active = growth percent below 10; inactive = the rest.", "data": [{"test_system": "HL-60(TB) leukemia", "test": "NCI-60 one-dose screen, 48 h (100 = growth as untreated, 0 = no growth, -100 = all killed)", "conditions": "10 µM unless noted", "values": [{"molecule": "COc1ccc(C(=O)NC(=O)Nc2ccc3c(c2)NC(=O)/C3=C\\c2[nH]c(C)c(C(=O)O)c2C)c(F)c1", "growth": "80.8% (inactive)"}, {"molecule": "CCn1cc(-c2ccnc3[nH]c(-c4cccc(CN(C)C)c4)cc23)c(-c2ccc(NC(=O)N(C)C)cc2)n1", "growth": "-40.6% (active)"}, {"molecule": "CCCCCCCCCCC1OC(C)CC(C)O1", "note": "(stereo not given)", "growth": "92.9% (inactive)"}, {"molecule": "O=C1/C(=C/c2ccc(O)cc2)CSc2ccc(Cl)cc21", "growth": "22.7% (inactive)"}, {"molecule": "O=S(=O)(NCCCNc1cc(-c2cn(-c3ccccc3)nc2-c2cccc(O)c2)ccn1)c1ccc(F)cc1", "growth": "30.5% (inactive)"}]}]}
